# Test results: PubChem BioAssay (EPA / NIEHS)
# Active and inactive are the calls of the source. The calls were made as follows: active = hit-call score of the fitted dose curve at least 0.9, where 1 is the maximum; inactive = score below 0.9.
# Assays:
# [1] = CEETOX_H295R_PROG: CeeTox H295R High-throughput Steroidogenesis Assay for Progesterone (PROG) (AID 2283442); conditions: actives raise or lower the signal;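 as to AC50: human H295R adrenal cells primed with 10 µM forskolin before dosing; progesterone secreted into medium by H295R cells measured by HPLC-MS/MS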
# Outline: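 Adrenal H295R line, forskolin-stimulated (10 uM, 48 h) before dosing. 48 h exposure, 0.1% DMSO vehicle. Secreted progesterone by reverse-phase HPLC with ESI+ MS/MS quantification; DMSO-normalised bidirectional curve fit.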
# [2] = read-out: Tumor necrosis factor receptor superfamily member 6 (Homo sapiens) (UniProt P25445); experiment: LTEA_HepaRG_FAS: Life Technologies and Expression Analysis (LTEA) Assay for Fas cell surface death receptor (FAS) using HepaRG (AID 2283447); conditions: mRNA level, 48 h; actives raise or lower the signal
# Outline: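 FAS transcript level was measured by TaqMan qRT-PCR against three housekeeping genes after 48 h chemical exposure. Cells were HepaRG, 0.5% DMSO vehicle, with a top concentration of 100 uM and half-log dilutions over eight points, in duplicate.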
# [3] = read-out: Fatty acid synthase (Homo sapiens) (UniProt P49327); experiment: LTEA_HepaRG_FASN: Life Technologies and Expression Analysis (LTEA) Assay for Fatty Acid Synthase (FASN) using HepaRG (AID 2283448); conditions: mRNA level, 48 h; actives raise or lower the signal
# Protocol: (§1) LTEA_HepaRG is a cell based, multiplexed-readout assay that uses HepaRG, a human liver cell line, with measurements taken at 48 hours after chemical dosing on a 96-well plate.LTEA_HepaRG_FASN is one of 102 assay component(s) measured in the LTEA HepaRG cell culture assay. It is a marker of Steatosis.Data from the assay component LTEA_HepaRG_FASN was analyzed into 1 endpoint. This assay endpoint, LTEA_HepaRG_FASN, was analyzed with bidirectional fitting relative to DMSO as the negative control and baseline of activity. Using a type of inducible reporter, measures of mRNA induction for gain or loss-of-signal activity can be used to understand regulation of transcription factor activity. To generalize the intended target to other relatable targets, this assay endpoint is annotated to the lyase intended target family, where the subfamily is fatty acid synthase.
# A total of 1060 chemcials from the ToxCast library were tested in eight-point concentration-response experiments. Cell culture and cytotoxicity assays were conducted at Thermo Fisher Scientific's Custom Services facility (Madison, WI). […] Fluidigm's 96.96 Dynamic ArrayTM (Fluidigm, Amsterdam, the Netherlands) technology was used for gene expression analyses by quantitative reverse transcription polymerase chain reaction (qRT-PCR, performed by Quintiles/Expression Analysis, Durham, NC)89. […]
# [4] = read-out: Cyclin D2 (CCND2), CCND2 (gene 894); experiment: LTEA_HepaRG_CCND2: Life Technologies and Expression Analysis (LTEA) Assay for Cyclin D2 (CCND2) using HepaRG (AID 2283449); conditions: mRNA level, 48 h; actives raise or lower the signal
# Outline: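 CCND2 transcript levels, quantified by qRT-PCR and normalised to three housekeeping genes, were fitted bidirectionally against 0.5% DMSO. HepaRG cultures were dosed 48 h in duplicate with an 8-point half-log series up to 100 uM.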
# [5] = read-out: Cyclin Dependent Kinase Inhibitor 1A (CDKN1A), CDKN1A (gene 1026); experiment: LTEA_HepaRG_CDKN1A: Life Technologies and Expression Analysis (LTEA) Assay for Cyclin Dependent Kinase Inhibitor 1A (CDKN1A) using HepaRG (AID 2283450); conditions: mRNA level, 48 h; actives raise or lower the signal
# Protocol: as §1, with “plate.LTEA_HepaRG_CDKN1A” for “plate.LTEA_HepaRG_FASN”, “Cell proliferation, survival, death.Data” for “Steatosis.Data”, “LTEA_HepaRG_CDKN1A” for “LTEA_HepaRG_FASN”, “LTEA_HepaRG_CDKN1A,” for “LTEA_HepaRG_FASN,”, “cell cycle” for “lyase”, “Cell proliferation, survival, death.” for “fatty acid synthase.”
# (§2) A total of 1060 chemcials from the ToxCast library were tested in eight-point concentration-response experiments. Cell culture and cytotoxicity assays were conducted at Thermo Fisher Scientific's Custom Services facility (Madison, WI). A single lot of human HepaRG cells (Thermo Fisher Scientific, Frederick, MD) was used for the cell culture experiments. 96-well format collagen type I coated plates of human HepaRG cells were prepared using established methods. Briefly, cryopreserved HepaRG cells were thawed, plated at a density of approximately 100,000 cells/well in HepaRG Thaw, Plate, and General Purpose media (HPRG770, Thermo Fisher Scientific), and incubated for 48 hours. […] Fluidigm's 96.96 Dynamic ArrayTM (Fluidigm, Amsterdam, the Netherlands) technology was used for gene expression analyses by quantitative reverse transcription polymerase chain reaction (qRT-PCR, performed by Quintiles/Expression Analysis, Durham, NC)89. […]
# [6] = read-out: Cyclin D1 (CCND1), CCND1 (gene 595); experiment: LTEA_HepaRG_CCND1: Life Technologies and Expression Analysis (LTEA) Assay for Cyclin D1 (CCND1) using HepaRG (AID 2283451); conditions: mRNA level, 48 h; actives raise or lower the signal
# Outline: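 Human liver HepaRG line; 48 h dosing, 8 conc. ≤100 uM, 0.5% DMSO; TaqMan qRT-PCR mRNA, 3 housekeeping genes; bidirectional curve fit vs DMSO.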
# [7] = read-out: catalase (CAT), CAT (gene 847); experiment: LTEA_HepaRG_CAT: Life Technologies and Expression Analysis (LTEA) Assay for catalase (CAT) using HepaRG (AID 2283452); conditions: mRNA level, 48 h; actives raise or lower the signal
# Outline: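 Expression of CAT was quantified by TaqMan qRT-PCR with ACTB/GAPDH/POLR2A normalization after 48 h chemical exposure of HepaRG. Eight-point half-log series, top 100 uM, in 0.5% DMSO; gain or loss fitted against vehicle.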
# [8] = read-out: flavin-containing dimethylaniline monooxygenases 3 (FMO3), FMO3 (gene 2328); experiment: LTEA_HepaRG_FMO3: Life Technologies and Expression Analysis (LTEA) Assay for flavin-containing dimethylaniline monooxygenases 3 (FMO3) using HepaRG (AID 2283453); conditions: mRNA level, 48 h; actives raise or lower the signal
# Outline: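 Eight-point concentration-response in serum-free HepaRG cultures (top 100 uM, 0.5% DMSO, 48 h). Read-out: FMO3 mRNA level normalized to three endogenous control genes, fitted bidirectionally versus vehicle.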
# [9] = read-out: Cytochrome P450 (CYP1A1), CYP1A1 (gene 1543); experiment: LTEA_HepaRG_CYP1A1: Life Technologies and Expression Analysis (LTEA) Assay for Cytochrome P450 (CYP1A1) using HepaRG (AID 2283454); conditions: mRNA level, 48 h; actives raise or lower the signal
# Protocol: as §1, with “plate.LTEA_HepaRG_CYP1A1” for “plate.LTEA_HepaRG_FASN”, “NR mediated metabolism.Data” for “Steatosis.Data”, “LTEA_HepaRG_CYP1A1” for “LTEA_HepaRG_FASN”, “LTEA_HepaRG_CYP1A1,” for “LTEA_HepaRG_FASN,”, “cyp” for “lyase”, “xenobiotic metabolism.” for “fatty acid synthase.”
# as §2
# [10] = read-out: CFLAR gene, CFLAR (gene 8837); experiment: LTEA_HepaRG_CFLAR: Life Technologies and Expression Analysis (LTEA) Assay for CFLAR gene using HepaRG (AID 2283455); conditions: mRNA level, 48 h; actives raise or lower the signal
# Outline: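 Transcript level by qRT-PCR (normalized to ACTB, GAPDH and POLR2A) after 48 h chemical exposure of HepaRG cells, top concentration 100 uM with half-log steps, 0.5% DMSO vehicle, duplicates; fitted bidirectionally against DMSO baseline.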
# Fatty acid synthase (Homo sapiens), sequence (P49327 whole entry, looked up): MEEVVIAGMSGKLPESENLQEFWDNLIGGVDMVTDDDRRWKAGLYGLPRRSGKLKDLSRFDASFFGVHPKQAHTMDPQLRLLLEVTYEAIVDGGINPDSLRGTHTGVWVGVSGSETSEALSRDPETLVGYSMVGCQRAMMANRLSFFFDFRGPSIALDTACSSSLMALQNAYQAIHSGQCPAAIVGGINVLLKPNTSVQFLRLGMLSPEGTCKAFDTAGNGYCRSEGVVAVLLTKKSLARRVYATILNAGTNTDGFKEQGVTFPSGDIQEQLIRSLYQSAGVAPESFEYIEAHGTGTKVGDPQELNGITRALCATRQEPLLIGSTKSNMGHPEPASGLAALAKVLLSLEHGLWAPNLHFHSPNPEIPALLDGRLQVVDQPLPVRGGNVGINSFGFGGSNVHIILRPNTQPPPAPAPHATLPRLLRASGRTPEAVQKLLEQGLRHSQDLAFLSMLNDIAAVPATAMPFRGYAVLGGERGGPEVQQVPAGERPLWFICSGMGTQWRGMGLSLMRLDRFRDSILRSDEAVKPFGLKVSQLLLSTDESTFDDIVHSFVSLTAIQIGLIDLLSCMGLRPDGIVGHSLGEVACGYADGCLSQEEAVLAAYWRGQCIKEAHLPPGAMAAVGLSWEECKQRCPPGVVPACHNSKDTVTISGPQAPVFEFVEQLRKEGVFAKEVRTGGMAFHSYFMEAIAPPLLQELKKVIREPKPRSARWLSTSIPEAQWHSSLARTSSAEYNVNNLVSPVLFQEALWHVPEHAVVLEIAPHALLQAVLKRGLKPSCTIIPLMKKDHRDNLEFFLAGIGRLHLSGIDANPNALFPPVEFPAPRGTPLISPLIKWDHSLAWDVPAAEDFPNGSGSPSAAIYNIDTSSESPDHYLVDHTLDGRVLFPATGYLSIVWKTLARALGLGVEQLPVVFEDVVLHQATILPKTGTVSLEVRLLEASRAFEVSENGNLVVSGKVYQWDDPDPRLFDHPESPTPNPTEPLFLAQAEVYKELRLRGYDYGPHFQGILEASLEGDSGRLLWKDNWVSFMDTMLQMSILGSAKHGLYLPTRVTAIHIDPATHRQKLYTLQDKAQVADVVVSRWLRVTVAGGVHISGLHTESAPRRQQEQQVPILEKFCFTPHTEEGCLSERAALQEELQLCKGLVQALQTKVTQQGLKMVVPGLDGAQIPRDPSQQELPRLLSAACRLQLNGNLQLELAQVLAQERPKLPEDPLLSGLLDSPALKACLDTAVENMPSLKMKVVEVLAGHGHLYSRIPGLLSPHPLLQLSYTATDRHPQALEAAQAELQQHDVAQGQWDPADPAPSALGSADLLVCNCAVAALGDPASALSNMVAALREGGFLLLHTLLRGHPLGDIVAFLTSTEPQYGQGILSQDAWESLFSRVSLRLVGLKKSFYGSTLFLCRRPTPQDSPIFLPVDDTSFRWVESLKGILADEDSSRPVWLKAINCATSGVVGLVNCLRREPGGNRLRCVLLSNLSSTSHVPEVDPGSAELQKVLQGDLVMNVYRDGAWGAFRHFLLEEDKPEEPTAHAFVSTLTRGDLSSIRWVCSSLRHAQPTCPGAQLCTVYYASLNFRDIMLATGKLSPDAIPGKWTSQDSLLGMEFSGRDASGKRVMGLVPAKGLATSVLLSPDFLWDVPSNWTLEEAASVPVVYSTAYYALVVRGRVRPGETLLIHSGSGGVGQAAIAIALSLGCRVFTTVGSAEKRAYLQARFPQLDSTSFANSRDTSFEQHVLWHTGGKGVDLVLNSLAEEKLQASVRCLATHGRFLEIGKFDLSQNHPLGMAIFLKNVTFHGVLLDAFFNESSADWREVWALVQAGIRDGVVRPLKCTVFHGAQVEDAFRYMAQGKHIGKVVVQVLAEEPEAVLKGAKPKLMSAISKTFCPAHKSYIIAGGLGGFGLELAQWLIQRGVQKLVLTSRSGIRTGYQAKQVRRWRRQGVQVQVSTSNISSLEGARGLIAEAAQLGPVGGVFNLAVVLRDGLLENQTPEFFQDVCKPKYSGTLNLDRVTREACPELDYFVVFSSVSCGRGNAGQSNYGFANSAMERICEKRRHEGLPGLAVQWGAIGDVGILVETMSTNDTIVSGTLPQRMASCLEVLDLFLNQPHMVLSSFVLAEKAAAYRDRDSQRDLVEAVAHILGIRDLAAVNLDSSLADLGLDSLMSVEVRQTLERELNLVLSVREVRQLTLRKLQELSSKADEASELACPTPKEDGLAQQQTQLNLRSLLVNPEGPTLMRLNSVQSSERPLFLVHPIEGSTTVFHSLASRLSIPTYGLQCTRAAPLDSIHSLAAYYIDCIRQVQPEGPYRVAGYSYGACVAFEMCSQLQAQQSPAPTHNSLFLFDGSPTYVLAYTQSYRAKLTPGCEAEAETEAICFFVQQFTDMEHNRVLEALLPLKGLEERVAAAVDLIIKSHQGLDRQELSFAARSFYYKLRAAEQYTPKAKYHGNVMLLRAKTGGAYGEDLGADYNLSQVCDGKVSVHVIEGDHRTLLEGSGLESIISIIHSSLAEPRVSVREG
structure (smiles),measurement,setting,value
O=C(OCc1ccccc1)c1ccc(O)cc1,AC50,[1],24.6 µM (active)
O=C(O)c1cc(O)c2ccccc2c1O,AC50,[1],0.5 µM (active)
C=CC(=O)OCCCCCCOC(=O)C=C,outcome,[1],inactive
CC(C)(c1ccccc1)c1ccc(Nc2ccc(C(C)(C)c3ccccc3)cc2)cc1,AC50,[1],1.84 µM (active)
C1CNCCN1,outcome,[2],inactive
same,outcome,[3],inactive
same,outcome,[4],inactive
same,outcome,[5],inactive
same,outcome,[6],inactive
same,outcome,[7],inactive
same,outcome,[8],inactive
same,AC50,[9],73.1 µM (active)
same,outcome,[10],inactive
CC(C)(C)NC(=O)[C@H]1CC[C@H]2[C@@H]3CC[C@H]4NC(=O)C=C[C@]4(C)[C@H]3CC[C@]12C,AC50,[1],1.57 µM (active)
COc1ccc(C(=O)c2ccccc2)c(O)c1,outcome,[1],inactive
COc1ccc(-c2coc3cc(O)cc(O)c3c2=O)cc1,AC50,[1],1.81 µM (active)
Cc1ccc([N+](=O)[O-])cc1N,AC50,[1],30.2 µM (active)
same,outcome,[2],inactive
same,outcome,[5],inactive
same,outcome,[6],inactive
same,outcome,[7],inactive
same,outcome,[8],inactive
same,AC50,[9],25 µM (active)
same,outcome,[10],inactive
CCOC(=O)C1=NN(c2ccc(Cl)cc2Cl)C(C)(C(=O)OCC)C1 (configuration not stated),outcome,[1],inactive
CCN1CN(CC)CN(CC)C1,outcome,[1],inactive
CN(C)c1ccc2nc3ccc(=[N+](C)C)cc-3sc2c1,AC50,[1],0.617 µM (active)
C=C[C@@]1(C)CC(=O)[C@]2(O)[C@@]3(C)[C@@H](O)CCC(C)(C)[C@@H]3[C@H](O)[C@H](OC(C)=O)[C@@]2(C)O1,outcome,[1],inactive
Nc1ccc(C(=O)O)cc1,outcome,[2],inactive
same,outcome,[3],inactive
same,outcome,[4],inactive
same,outcome,[5],inactive
same,outcome,[6],inactive
same,outcome,[7],inactive
same,outcome,[8],inactive
same,AC50,[9],77 µM (active)
same,outcome,[10],inactive
